# Assay outcomes (PubChem BioAssay)
# HT1080NT lethal: kills 2HG-producing HT-1080-NT fibrosarcoma cells | HT-1080-NT fibrosarcoma viability, CellTiter-Glo ATP luminescence, 48 h | Potency, µM (titrated, usually from 46.1 µM), without a hit: at the top dose activity, negative = less viability, usual class: cytotoxic | 1.6% of 360,000 active | AID 686970;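 also: NT is the 2HG producing partner of a matched IDH1 knockdown line; potency is read from the fitted curve at half-maximal effect; 0% = DMSO-treated cells and -100% = media-only wells without cells; nearly all actives have a fitted effect of over 55% in size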
#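 Read-out is CellTiter-Glo luminescence after 10 minutes at room temperature, following 48 hours' compound treatment of HT-1080-NT cells (750 cells/well, RPMI, 5% FBS, 37 degrees C).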
# ELG1 repair inh: ELG1-dependent DNA repair inhibition; AID 504467; Potency, µM (highest dose often 46.1 µM), for inactives: at the highest dose activity change, negative = inhibition, usual class: inhibitors; 2.3% of 330,000 active; HEK293T ELG1-luciferase reporter, luminescence, 16 h; DNA damage induced by 5-fluorouridine; also: potency is read from the fitted curve at half-maximal effect; nearly all actives have a fitted effect of over 55% in size
#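 Reporter activity after DNA damage by 5-fluorouridine is monitored. Compound-treated cells incubate 16 hr at 37 °C, then ONE-Glo is added for 30 min before luminescence reading.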
# TDP1 cell noCPT: qHTS for Inhibitors of human tyrosyl-DNA phosphodiesterase 1 (TDP1): qHTS in cells in absence of CPT. DT40 Tdp1-/- hTDP1 cells, no CPT, ATP luminescence, 48 h. Potency, µM (highest dose often 46.2 µM), inactives show at the top dose activity change, negative = growth inhibition, most hits filed as inhibitors. 15% of 420,000 active. AID 686978, 2013; also: potency is read from the fitted curve at half-maximal effect; nearly all actives have a fitted effect of over 55% in size
#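 DT40 Tdp1-/-;hTDP1 cells, no CPT (DMSO vehicle only), 400 cells/well; compounds pin-transferred; ≥48 hr, 37 °C; CellTiter-Glo 30 min RT dark, luminescence read.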
# HT1080 IDH1KD tx: toxicity to HT-1080 IDH1 knockdown cells (counter line) | HT-1080 IDH1 knockdown viability, ATP luminescence, 48 h | 2% of 360,000 active | Potency, µM (series often up to 46.1 µM), for inactives: top-dose activity, negative = toxicity, usual class: cytotoxic | AID 686971;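 also: potency is read from the fitted curve at half-maximal effect; 0% = DMSO wells and -100% = cell-free medium wells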
#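 Assay cells: HT-1080 with IDH1 knockdown, 750 per well, RPMI/5% FBS. Exposure: 48 h at 37 °C following 2 h pre-incubation. Read: CellTiter-Glo luminescence; fitted concentration-response, curve class assigned.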
# DT40 TDP1 CPT: growth inhibition of DT40 Tdp1-/-;hTDP1 cells with camptothecin (screen for TDP1 inhibitors); chicken DT40 Tdp1-/-;hTDP1 cells + 20 nM CPT, ATP luminescence, 48 h; Potency, µM (titrated, usually from 46.2 µM), for inactives: at the highest dose activity change, negative = growth inhibition, hits mostly inhibitors; 12% of 420,000 active; also: potency is read from the fitted curve at half-maximal effect; nearly all actives have a fitted effect of over 55% in size
#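 Cell growth measured by CellTiter-Glo luminescence after a minimum 48 h, 37 C compound exposure with 20 nM CPT in Tdp1-knockout DT40 cells stably expressing hTDP1, seeded 400/well; qHTS titration format.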
# IL-1B inflam inh: blocks inflammasome-driven IL-1 beta release | THP-1 LPS/ATP IL-1B secretion, AlphaLISA, 16 h; hits give low values | AID 743279 | activity change, % at 57.5 µM | 4.7% of 360,000 active; in the data active = activity change below about -50%; inconclusive = mostly about -30% to -49%
#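 Secreted IL-1B measured by AlphaLISA bead assay after 16 h compound exposure of THP-1 cells; compounds (final up to 57.5 uM) added 1 h before LPS (250 ng/mL) and ATP (1.25 mM) stimulation; lower signal means less secretion.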
# * = called active by the depositor; i = inactive; ? = inconclusive; / = no result given. This is a sample that favours compounds with a hit; in the whole collection about 19% have one here. Unless noted, calls follow the shape of the dose curve; as a rule, active = well fitted curve in the direction sought with a large enough effect; inconclusive = small, poorly fitted or top-dose-only effect, or another doubt; inactive = no such curve, though single readings can be large; an effect the other way counts as inactive or inconclusive. Unless noted, % is scaled to controls: 0 for no effect and ±100 for the full control effect.
SMILES,HT1080NT lethal,ELG1 repair inh,TDP1 cell noCPT,HT1080 IDH1KD tx,DT40 TDP1 CPT,IL-1B inflam inh
O=C(Nc1ccc(F)cc1F)N1CCc2c(sc3c2CCCC3)C1c1ccc(F)cc1 (stereo not drawn),/,/,18µM*,/,?,/
NCc1csc(NC(=O)Nc2cccc(C(F)(F)F)c2)n1,-18%,/,23µM*,?,16µM*,-18
C#CCN(Cc1ccccc1)S(=O)(=O)C=C,-28%,-28%,?,-14%,25µM*,-65*
CN(CC(=O)Nc1ccc(Cl)cc1)CC(=O)Nc1sc2c(c1C(N)=O)CCC2,-6%,/,15µM*,-19%,21µM*,?
Cc1ccccc1NC1=C(Cl)C(=O)OC1OC(=O)c1ccco1 (stereo not drawn),?,7%,23µM*,11µM*,26µM*,?
COc1ccc(OCCn2c(C)nc3cc(C)c(C)cc32)cc1,/,/,21µM*,/,15µM*,/
COC(=O)C(C)N(C(=O)c1cccc2ccccc12)c1c(C)cccc1C (stereo not drawn),-4%,-25%,16µM*,?,?,-1
CCN(C(=O)c1cc2c(=O)n3cccc(C)c3nc2n1CCCOC)C1CCCCC1,-1%,23µM*,16µM*,-13%,21µM*,-7
COC(=O)c1ccc(C23CC4(C2)[C@H](CN(Cc2cccnc2)[C@@H]4c2ccccc2)C3c2ccc(C(F)(F)F)cc2)cc1 (stereo partly drawn),?,-2%,13µM*,-6%,23µM*,39
CC(=O)SC1CC(=O)C=C2CCC3C4CCC(=O)OC4(C)CCC3C21C (stereo not drawn),8%,/,-11%,4%,15%,-13
CSc1nnc2c3cc(C)ccc3n(Cc3ccccc3)c2n1,-6%,-5%,12µM*,-12%,?,25
COCCCNCCOc1ccccc1-c1ccccc1,-4%,-18%,?,2%,13%,-30
C=CCCC(=O)N1C[C@H]2CON(C)[C@H]2C[C@H]1c1ccc(Br)cc1,6%,/,0%,-1%,12%,15
CC(=O)NN1C(=O)/C(=C2/Sc3ccc(Cl)cc3N2C)SC1=S,-8%,2%,-1%,-16%,-1%,10
COc1ccc(C(=O)N2CCN(c3ccccn3)CC2)cc1,2%,-1%,-8%,-6%,-3%,-26
COCc1cc(CNC(=O)C2CCC(=O)N(Cc3ccccc3F)C2)[nH]n1 (stereo not drawn),-1%,21%,4%,6%,-5%,i
Cc1cc(Cl)ccc1OC(C)C(=O)Nc1ccc(C(=O)Nc2ccccc2C(=O)O)cc1 (stereo not drawn),-23%,-3%,?,?,?,42
COC(=O)CSc1ncccc1-c1nc2ccccc2[nH]1,2%,?,?,-5%,-26%,-11
O=C(/C=C/c1ccc([N+](=O)[O-])s1)N1CCN(c2ccccc2)CC1,-1%,0%,16µM*,0%,?,-12
CCOC(=O)COc1c(/C=N\O)cc(Cl)cc1OC,-1%,-17%,10%,9%,-2%,0
CCOC(=O)c1cc2cc(OCc3ccccc3)ccc2nc1C,1%,0%,-25%,2%,-19%,-13
COc1ccc2ncc(S(=O)(=O)c3ccccc3)c(N3CCN(c4ccccc4)CC3)c2c1,2%,16µM*,?,3%,?,5
CCOC(=O)C1(Cc2cccc(OC)c2)CCN(Cc2ccc(OC)c(O)c2)CC1,-27%,?,?,-18%,?,?
CC1(C)C(=O)N(CC(=O)Nc2ccc(Br)cc2F)c2ccccc21,/,/,-26%,/,-29%,/
COc1ccc(-n2c(=O)c(CCC(=O)N3CCC(C)CC3)nc3ccccc32)cc1,-1%,-4%,?,0%,18µM*,-4
SMILES,HT1080NT lethal,ELG1 repair inh,TDP1 cell noCPT,HT1080 IDH1KD tx,DT40 TDP1 CPT,IL-1B inflam inh
COc1ccc(-c2cc(C(=O)Nc3cc(C)on3)c3ccccc3n2)c(OC)c1,1%,18µM*,9.2µM*,1%,12µM*,28
CN1CCN(CCC(=O)Nc2ccc(Cl)cc2)CC1,/,/,3%,/,12%,/
O=[N+]([O-])c1ccccc1OCCCOc1cccc2cccnc12,-23%,?,?,?,?,-19
Cc1ccc(C(C)C)c(OCCSc2nc3ccccc3n2CC(O)CO)c1 (stereo not drawn),/,/,16µM*,/,13µM*,/
CC(C)(C)SCCNC(=O)CN(c1ccc(F)cc1)S(=O)(=O)c1ccccc1,-1%,-12%,-24%,-1%,-21%,-14
C/C(=N/Nc1cc(-c2ccccc2)nc(-c2ccccc2)n1)c1ccc(O)cc1,-16%,1%,13µM*,?,16µM*,-105*
CCc1ccccc1NC(=O)N1CC(CC)Oc2ccc(Cl)cc21 (stereo not drawn),/,/,?,/,21µM*,/
CN1CCN(c2ncc3nc(-c4ccccc4)c(=O)n(C4CC4)c3n2)CC1,/,/,?,/,21µM*,/
O=C(CCCCCNc1nc(=S)[nH]c2ccccc12)NCCC1=CCCCC1,9%,-3%,-28%,16%,-15%,32
O=C(c1ccc(Cl)c(S(=O)(=O)N2CCCC2)c1)N1CCN(c2ccccc2)CC1,-13%,16µM*,?,0%,18µM*,10
COc1ccc(C(=O)NNC(=S)NC(=O)C(C)(C)C)cc1,-28%,?,7.3µM*,?,6.5µM*,-102*
